# In all, about 33,000 sequences were measured (“E-score (-0.5 to 0.5)”: median about -0.013, highest 2% from about 0.3 on). This excerpt belongs to a sample that is enriched for the highest values.
# Biological target: T1, Msn1 (UniProt P22148)
# T1 sequence: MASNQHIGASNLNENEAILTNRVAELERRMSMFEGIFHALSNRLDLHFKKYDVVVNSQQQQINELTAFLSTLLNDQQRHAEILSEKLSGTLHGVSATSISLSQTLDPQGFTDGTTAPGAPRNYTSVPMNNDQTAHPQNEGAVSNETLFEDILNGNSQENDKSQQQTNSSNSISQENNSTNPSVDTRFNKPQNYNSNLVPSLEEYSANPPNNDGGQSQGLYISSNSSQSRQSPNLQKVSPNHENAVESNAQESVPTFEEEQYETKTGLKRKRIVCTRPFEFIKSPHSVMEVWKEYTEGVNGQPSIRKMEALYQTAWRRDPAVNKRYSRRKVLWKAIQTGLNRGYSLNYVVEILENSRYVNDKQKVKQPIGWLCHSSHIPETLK
# Assay: PBM E-score (8-mer binding enrichment) (E-score (-0.5 to 0.5)); higher = stronger / more preferred TF binding
# Conditions: protein concentration: 200 nM; construct: GST-full length
# Description: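 Universal 'all 10-mer' protein binding microarrays (Agilent AMADID 015681) probed with GST-tagged S. cerevisiae TFs (full-length or DBD) made by in vitro transcription/translation (PURExpress), about 100-200 nM. Bound TF was detected with fluorescent anti-GST. Each ungapped 8-mer (which stands for itself and its reverse complement) is scored by the PBM enrichment score (E-score), a modified Wilcoxon-Mann-Whitney statistic from -0.5 to +0.5, computed with the Universal PBM Analysis Suite. Scale: above 0.35 generally sequence-specific binding.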
row,Sequence,PBM E-score
1,GCGGGATA,0.0848
2,ACTTTGTA,0.129
3,CCGAGACC,-0.0572
4,AATGTCAA,0.3
5,AGGTCCTG,0.0441
6,AGGATGTC,0.398
7,ACTTGTCT,0.407
8,CTATGAGA,-0.0425
9,CTGAACTC,-0.0622
10,GCGGGTGA,-0.0547
11,GCGGGACC,-0.22
12,CATGTCAA,0.236
13,ATCGTATG,0.0884
14,ACTCGAAG,-0.168
15,GAAATTAA,0.34
16,AAAAGTAA,0.25
17,AGCCTCAC,-0.223
18,CATAGATA,0.126
19,CATAGACA,0.35
20,CGAATGTA,-0.00301
21,GTGGACTA,0.144
22,ACGTCCCG,0.0295

row,Sequence,PBM E-score
1,TGTGCGAA,-0.0498
2,CGAATCGA,0.213
3,ATAAAATC,0.0924
4,GTCAGACA,0.323
5,CCATGTCA,0.164
6,TATGTCCA,0.465
7,AGCGGACA,0.359
8,GCTGAACA,0.00499
9,GATGGCGC,-0.252
10,AGGGGGCG,-0.416
11,CTGTCTCA,0.087
12,GAGGGACC,-0.268
13,TAGAAGGA,-0.21
14,GTGTCTAA,0.192
15,ATTATAAG,0.103
16,ACAGTCGA,-0.0747
17,ACTGTACT,-0.00421
18,CTATGACA,0.375
19,ACCGATAG,0.0834
20,TACACGGA,0.303
21,GTTCGAGA,0.11
22,AGAGTTAT,-0.0142

row,Sequence,PBM E-score
1,ACGTACAT,0.307
2,GTAGACAC,0.0944
3,GGTGACAA,0.322
4,CGACAAGA,0.121
5,ACCATGTC,0.218
6,CCTGTCCG,0.117
7,ATTTGCGC,0.104
8,AACCATGT,0.0974
9,CGACAATA,0.334
10,CACATTCA,-0.0795
11,AGCCCTCG,-0.123
12,CATTCTAG,-0.0107
13,ATTTGACG,0.15
14,TACAGAGA,-0.0201
15,GCCCAGAA,0.0114
16,ATGTCACG,0.31
17,GCGATGAC,0.0728
18,GGCCGAAC,-0.239
19,ATAAATGG,0.0876
20,AATTGTCA,0.359
21,ACACAATA,0.15
22,GTCACGGA,0.308

row,Sequence,PBM E-score
1,CTGTGTCA,0.02
2,AGTCTAAA,0.0711
3,ACCAGCCG,-0.0866
4,CCAAATTC,0.0869
5,AGATGACA,0.157
6,GCATGGGC,-0.183
7,GTGTACCA,0.189
8,CTCTCCCC,-0.213
9,GCATGTCA,0.261
10,CAGGACCA,-0.0434
11,ATAGATCC,-0.0574
12,AACTTGGC,-0.0461
13,CCATTGGC,-0.0912
14,GAAATTCA,0.103
15,CTGAAAGC,0.0584
16,CTGTACAG,0.0843
17,AAAAAATC,0.105
18,AGAATGTA,0.167
19,ATATGTCA,0.401
20,ATCCGAAT,0.309
21,ATCTTGCA,0.0688

# Reference: the supplement of paper PMC3334620
